Out of some 69,000 compounds screened, about 8,600 (12%) showed an effect of 50% or more. The sample as a whole holds a higher share of strong results than the screen did.

Experimental findings from ChEMBL document CHEMBL4513216, “Probing the Open Global Health Chemical Diversity Library for Multistage-Active Starting Points for Next-Generation Antimalarials” (ACS Infect Dis, 2020) are described below.

This test concerns Plasmodium berghei. The experiment in a line: Screen against P. berghei liver stage (PbLuc), transformed with Luciferase, at 10uM. In kind it is functional, HepG2. As to conditions: tested at 10 uM.
On to `O=C(N1CCCCC1)N1CCN(CC(O)c2ccc(F)cc2)CC1` (configuration not stated), for which the INHIBITION is 9.25%.
`O=C(CSc1ccc(Br)cc1)NS(=O)(=O)c1ccc2c(c1)OCCO2`: the INHIBITION is 30.55%.
`Cc1cc(-c2cnc(C)nc2CN(C)C(=O)c2ccccn2)on1`: the INHIBITION was 18.3%.
As for `CC(C)c1noc(OCC(=O)N(C)C(C)C)n1`, the figure is -13.6%; as for `c1cnc(N2C[C@H](OCC3CCOCC3)[C@H]3COC[C@H]32)nc1`, 68.9%; as for `CNC(=O)c1ccc(S(=O)(=O)NCc2cccnc2N(C)C)cc1`, 29.7%.
With `CSCC[C@H](NC(C)=O)C(=O)N(C)Cc1ccc(-n2cccn2)cc1`, the INHIBITION is recorded as 54.4%.
For `CC(C)c1noc(-c2ccc(NC(=O)NCC(O)C(C)C)cc2)n1` (configuration not stated), the INHIBITION is given as -132%.
For `CC(C)(C)c1nc(CN2CCN(C(=O)c3cnccn3)CC2)cs1`, the INHIBITION came to 20.8%.
With `COCC(=O)NC1CC2(CCN(Cc3ccco3)CC2)c2ccccc21` (configuration not stated), the INHIBITION was determined as 32.4%.
As to `NC(=O)C(NC(=O)CCc1ccc(Cl)s1)c1ccccc1` (configuration not stated), the INHIBITION was -19.7%.
In the case of `CCC(c1ccc(F)cc1F)N1CCN(CCO)CC1` (configuration not stated), the INHIBITION stood at 48.1%.
Turning to `CC(C)CNC(=O)[C@H]1CCS(=O)(=O)[C@@H]2CN(Cc3cccc(Cl)c3)C[C@H]12`, the INHIBITION turned out to be 36.8%.
On to `COCC1CN(C(=O)COc2ccccc2)Cc2ncn(C)c21` (configuration not stated), for which the INHIBITION amounted to 51.2%.
As for `Cc1ccc(C(=O)N2CCCC(n3cccn3)C2)cc1S(C)(=O)=O` (configuration not stated), the figure is 23.95%; as for `Cn1nccc1C(=O)N1CCOC(Cc2ccc(Cl)cc2)C1` (configuration not stated), 0.301%; as for `CCOCC(=O)Nc1cccc(Oc2ccccn2)c1`, -13.4%.
On to `Cc1ccc(OCC(=O)NS(=O)(=O)Cc2ccccc2)cc1`, for which the INHIBITION came out at 69.8%.
Regarding `COC(=O)c1cccc(NS(=O)(=O)c2cnc(NC(C)=O)s2)c1`, the INHIBITION is 22.9%.
For `Cc1oncc1C(=O)N1CCC2(CCN(Cc3cccnc3)C2=O)C1` (configuration not stated), the INHIBITION was 5.41%.
As to `CC(C)c1noc(CN(Cc2cccs2)C2CC2)n1`, the INHIBITION is 41.8%.
As for `CC(=O)NCc1ccc(C(=O)N2CCCC2c2c(C)nn(C)c2C)o1` (configuration not stated), the figure is -55.4%; as for `O=C(CN1CC(n2cccn2)C1)NCCCN1CCCC1=O`, 28.8%.
For `CC(C)c1noc(CN(Cc2ccc(F)cc2)C2CC2)n1`, the INHIBITION worked out at 82.4%.
As for `CSCC[C@H](NC(C)=O)c1nc(CC(C)C)n[nH]1`, the figure is -24.7%; as for `CCc1nccn1C1CCCN(C(=O)c2cncnc2C)C1` (configuration not stated), 21.6%.
As for `Cc1nc(Nc2ccccn2)cc(N2CCN(S(C)(=O)=O)CC2)n1`, the figure is 53.2%; as for `CCc1nc(CN2CCN(C(=O)C3(C#N)CCCCC3)CC2)cs1`, -9.37%; as for `Cc1nc(CN2C[C@@H]3CCCO[C@@H]3[C@H](N(C)C(C)C)C2)cs1`, 66.8%.
Take `COc1cccc(CC(=O)N2CCC(O)(C(F)(F)F)C2)c1` (configuration not stated): the INHIBITION is listed as 49.1%.
For `CCn1nc(C)cc1NC(=O)CCn1nc(C)c(Br)c1C`, the INHIBITION was 31.7%.
In the case of `CN(C)S(=O)(=O)NCc1nn(CCN2CCCC2)c(=O)c2ccccc12`, the INHIBITION is on record as 5.03%.
For `O=C(Nc1cccnc1)C1=NN(c2ccccc2)C(=O)CN1`, the INHIBITION is listed as -141%.
Regarding `CCc1nc(C2CCCN(C(=O)c3c(C)noc3C)C2)no1` (configuration not stated), the INHIBITION was 45.1%.
Turning to `CN(C)c1cc(C2CCN(C(=O)c3cnn(C)c3)CC2)ccn1`, the INHIBITION was determined as 26.4%.
As for `Cc1cc(CN2CCc3cncnc3C2)on1`, the figure is -40.5%; as for `CC(C)C(C(=O)N1CCC(Nc2cccnn2)CC1)n1cncn1` (configuration not stated), 57.2%.
In the case of `CN(CC1CCCCO1)C(=O)c1ccnc(OC2CCC2)c1` (configuration not stated), the INHIBITION came out at 9.48%.
Take `CN(C)CCN1CCN(C)c2nc(-c3ccccc3)ncc2C1=O`: the INHIBITION worked out at 59%.
In the case of `COc1ncccc1C(=O)NCCn1nc(C)ccc1=O` it was 3.68%; in that of `CCN(CC)S(=O)(=O)N1CCCC1c1cccc(Nc2ncc(C)s2)n1` (configuration not stated), 76.1%; in that of `CC(C)CCNc1nc(C(=O)NC2CC2)cs1`, -30%.
For the molecule `COc1nc2c(cc1C(=O)N1CCCOC(CN3CCCC3)C1)CCC2` (configuration not stated), the INHIBITION turned out to be 54.5%.
`CC(C)N(C)CC(=O)N(C)C(c1cccc(F)c1)c1ccccn1` (configuration not stated): the INHIBITION is listed as -55.4%.
Turning to `Cc1cc(-c2ccc(=O)n(C3CCN(C(=O)C4CC4)CC3)n2)c(C)o1`, the INHIBITION is 23%.
For `CN(C)CCNC(=O)c1cc2n(n1)CCN(C(=O)CC(C)(C)C)C2`, the INHIBITION is -15.7%.
With `COC[C@@]12CCC[C@@H]1CN(C(=O)COC1CCCC1)C2`, the INHIBITION is listed as 32.5%.
Consider `Cc1cnc(C(=O)N2C[C@@H]3CC[C@H]2CN(S(=O)(=O)N(C)C)C3)cn1`, for which the INHIBITION came to 42%.
As for `CCC(O)Cn1nc(-c2ccc(C(=O)O)cc2)cc1-c1cccc(F)c1` (configuration not stated), the figure is 19.75%; as for `c1c(CN2CCCC2)nc2n1CCNC2`, 33.4%.
`CCn1cc(CN2CCN(C(=O)c3cc(Br)cs3)CC2)c(C)n1`: the INHIBITION is 38.3%.
As for `Cc1cc(C)c(C(=O)N2CCOCC2c2c(C)n[nH]c2C)o1` (configuration not stated), the INHIBITION is -8.4%.
